# Assay outcomes from PubChem.
# SMN2 splice up: SMN2 splice variant enhancement; HEK293 SMN2-luciferase splicing reporter, luminescence, 30-36 h; Potency, µM (titrated, usually from 46.1 µM), for inactives: at the top dose activity change, positive = activation, actives largely listed as activators; 210,000 compounds, 2.8% hits; also: % of control where 0% means no effect; nearly all actives have a fitted effect of over 55% in size
#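 HEK293 cells carry an SMN2 minigene-luciferase reporter in which exon 7 inclusion puts luciferase in frame. Cells were seeded at 2000 cells/well, attached for 10-12 hours, then exposed to compounds for 30-36 hours at 37C before ONE-Glo luminescence.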
# NPC1 prom act: activators of NPC1 promoter; Potency, µM (series often up to 9.22 µM), for inactives: at the top dose activation, most hits filed as activators; AID 485313; 320,000 compounds, 2.4% hits; Huh7 NPC1 promoter luciferase reporter, 24 h; also: % of control where 0% means no effect; nearly all actives have a fitted effect of over 60% in size
#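 Luminescence read-out of NPC1 promoter-driven luciferase in stably transfected Huh7 cells; compounds delivered in DMSO and left 24 h at 37C, 5% CO2, qHTS titration format.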
# Rab9 promoter act: activators of Rab9 promoter; Huh7 Rab9 promoter-luciferase reporter, luminescence, 24 h; Potency, µM (top dose mostly 9.22 µM), for inactives: at the top dose activation, negative = inhibition, hits mostly activators; 320,000 compounds, 2.8% hits; also: % of control where 0% means no effect; nearly all actives have a fitted effect of over 60% in size
#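 Cells were plated at 1500 per well in reduced-serum medium with 10% FBS and left 2 h. Compound in DMSO was then added for 24 h at 37 °C. Reporter signal was read by luminescence after 10 min with luciferase detection reagent.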
# ELG1 genotox: inducers of genotoxicity in HEK293T ELG1-luciferase cells; HEK293T ELG1-luciferase reporter, luminescence, 16 h; Potency, µM (doses to about 46 µM), without a hit: at the highest dose activity change, positive = activation, hits mostly activators; AID 504466; 330,000 compounds, 1.3% hits; also: % of control where 0% means no effect; nearly all actives have a fitted effect of over 60% in size
#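 Cells (2,000/well) expressing the ELG1-luciferase fusion are dosed by pin tool and kept 16 hr at 37 °C, 5% CO2. Signal comes from ONE-Glo luciferase reagent after 30 min at room temperature.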
# FLuc modulator: firefly luciferase modulation, counter-screen for miR-21 project; 360,000 compounds, 6.9% hits; purified FLuc, Km substrates, luminescence inhibition; AID 588342; P08659; Potency, µM (series often up to 57.5 µM), for inactives: at the highest dose activity change, negative = inhibition, most hits filed as inhibitors;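 also: plate controls were vehicle for no effect and reference inhibitor for full effect; nearly all actives have a fitted effect of over 55% in size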
# Target sequence (P08659 whole entry, looked up): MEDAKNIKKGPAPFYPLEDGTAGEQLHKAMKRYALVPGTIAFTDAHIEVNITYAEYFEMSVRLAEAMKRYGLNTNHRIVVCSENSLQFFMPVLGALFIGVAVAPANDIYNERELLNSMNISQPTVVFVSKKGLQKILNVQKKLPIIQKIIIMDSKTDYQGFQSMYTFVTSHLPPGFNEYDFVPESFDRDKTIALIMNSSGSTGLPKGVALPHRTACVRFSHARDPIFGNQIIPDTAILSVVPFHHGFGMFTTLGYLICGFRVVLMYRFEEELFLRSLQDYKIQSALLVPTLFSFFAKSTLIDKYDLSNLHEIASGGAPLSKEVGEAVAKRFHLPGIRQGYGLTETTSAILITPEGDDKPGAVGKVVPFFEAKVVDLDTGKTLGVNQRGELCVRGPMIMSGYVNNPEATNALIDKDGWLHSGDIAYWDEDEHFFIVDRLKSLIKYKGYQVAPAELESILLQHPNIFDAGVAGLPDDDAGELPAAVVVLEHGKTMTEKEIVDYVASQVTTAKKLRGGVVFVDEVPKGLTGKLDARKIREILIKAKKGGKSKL
#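 Purified P. pyralis luciferase, 10 nM final, with Km-level 10 uM D-luciferin and 10 uM ATP in 50 mM Tris acetate pH 7.5, 10 mM Mg acetate, 0.01% Tween-20, 0.05% BSA; 6-point qHTS titration about 60 µM downward; luminescence read.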
# An asterisk follows results filed as active; ? = inconclusive; · = no result shown. Hits are enriched below; roughly 7.4% of the tested compounds scored in any of these assays. Calls follow the shape of the dose curve; as a rule, active = well fitted curve in the direction sought with a large enough effect; inconclusive = small, poorly fitted or top-dose-only effect, or another doubt; inactive = no such curve, though single readings can be large; an effect the other way counts as inactive or inconclusive. Potency is read from the fitted curve at half-maximal effect.
SMILES,SMN2 splice up,NPC1 prom act,Rab9 promoter act,ELG1 genotox,FLuc modulator
CCOc1ccc(/C=C2\SC(=S)N(CC(=O)NCCCN3CCOCC3)C2=O)cc1,·,1.4%,19.1%,-8.3%,3.01µM*
O=C(c1cnccn1)N1CCC2(CC1)CN(c1ncccn1)C2,-3.1%,·,·,·,·
Cc1ccc(NC(=O)O/N=C/c2ccc(N(C)C)cc2)cc1,·,?,25.9%,14.6%,12µM*
O=C(Nc1ccccc1C(=O)N/N=C/c1ccco1)c1ccccc1,-0.2%,-1.2%,1.7%,0.2%,21.3µM*
COc1ccccc1CNC(=O)c1sc2nc3n(c(=O)c2c1C)CCC3,·,·,·,·,5.7%
COCC(=O)N1CCC[C@@]2(CCN(c3ccccn3)C2)C1,9.0%,·,·,·,·
CCN1C(=O)C(Cc2nc3ccccc3c(=O)n2-c2ccccc2)c2cc(Br)ccc21 (configuration not stated),-8.6%,·,·,·,-10.8%
O=C(Nc1cc2ccc(O)cc2oc1=O)c1ccccc1,·,·,·,·,5.36µM*
COCCNc1nnc(SCC(=O)c2ccc3c(c2)OCO3)s1,3.5%,15.3%,-0.2%,0.8%,-9.1%
Cc1ccc(/C(N)=N/OC(=O)COc2ccccc2Cl)cc1,22.2%,16.7%,-5.5%,23.1µM*,19µM*
Cc1ccc(S(=O)(=O)Nc2cc3c(cc2N2CCOCC2)n(C)c(=O)n3C)c(C)c1,-1.0%,·,·,·,-1.9%
CCN(CC)S(=O)(=O)c1ccc(C(=O)NCCSc2c(-c3ccc(OC)cc3)[nH]c3ccccc23)cc1,-18.5%,·,·,·,-5.8%
Cc1nc2cc(OCc3cc(C(=O)NC(C)c4cnn(C)c4)no3)ccc2s1 (configuration not stated),·,12.5%,26.8%,-4.3%,16.9µM*
Cc1csc(NC(=O)c2cc(C)oc2C)n1,58.0%,?,?,12.4%,21.3µM*
Cc1cc(C(=O)COC(=O)CNC(=O)c2ccc(Cl)c(Cl)c2)c(C)n1Cc1ccco1,4.3%,-2.1%,-3.1%,2.1%,-11.8%
CC(=O)c1ccc(NC(=O)CSc2ccc3nc(-c4ccccc4)cn3n2)cc1,·,·,·,·,12µM*
C#CCSc1nnc(-c2ccc([N+](=O)[O-])cc2)o1,20.2%,26.1%,3.16µM*,16.5%,?
Cc1cc2ncc(C(=O)Nc3ccsc3C(=O)O)c(C)n2n1,-1.6%,?,?,?,12µM*
CC1CCc2c(sc(/N=C/c3cccnc3)c2C(N)=O)C1 (configuration not stated),·,8.1%,2.2%,17.3%,23.9µM*
O=C(N/N=C/C(Br)=C\c1ccccc1)c1n[nH]c2c1CCC2,12.6µM*,?,19.9%,2.31µM*,2.39µM*
COc1ccc(C)cc1NS(=O)(=O)c1cc(Br)cc2c1N(C(C)=O)C(C)C2 (configuration not stated),-31.0%,·,·,·,-10.9%
O=C(O)c1cccc(NC(=S)NC(=O)c2cccc(OCc3ccccc3)c2)c1,·,25.0%,?,8.6%,19µM*
CN(C)S(=O)(=O)c1cccc(N=C2NN=C(c3ccccc3)CS2)c1,-57.7%,-0.8%,8.2%,-0.9%,?
CC(C)(C)C1CCc2onc(C(=O)Nc3cnn(Cc4ccc(F)cc4)c3)c2C1 (configuration not stated),-0.2%,-3.7%,-6.3%,12.8%,0.8%
Cc1csc(NC(=O)c2cc3c(s2)CCCCC3)n1,1µM*,0.355µM*,0.501µM*,0.206µM*,0.135µM*
SMILES,SMN2 splice up,NPC1 prom act,Rab9 promoter act,ELG1 genotox,FLuc modulator
CCC(=O)N1c2ccccc2CC1C(=O)NCCc1ccc(OC)c(OC)c1 (configuration not stated),·,·,·,·,-4.9%
S=C(N=Nc1ccccc1)NNc1ccccc1,?,-2.0%,-1.0%,14.8%,19µM*
Cc1ccc(C)c(N2CCN(C(=O)c3cccn3-c3nnc(N4CCCCC4)s3)CC2)c1,·,·,·,·,-14.3%
O=C(Nc1ccc(Cl)c(Cl)c1)c1ccc2c(c1)OCO2,·,0.794µM*,0.562µM*,4.61µM*,1.51µM*
COc1ccc(/C(C)=N/Nc2nc(C)c(C(C)=O)s2)cc1,·,-2.5%,-0.6%,3.4%,?
Cc1ccc(C)c(N2CCN(c3ncnc4c3cnn4-c3ccccc3)CC2)c1,-17.8%,2.3%,0.1%,-1.8%,-5.2%
CCOC(=O)/C=C/c1ccc2oc3ccccc3c(=O)c2c1,·,3.55µM*,3.98µM*,?,2.39µM*
S=C(NC1CCCCC1)NC1CCCCC1,12.9%,·,·,·,·
COC(=O)CS(=O)(=O)c1nc2ccccc2nc1N1CCCCC1,10.6%,·,·,·,-1.8%
N/C(=N\OC(=O)c1cc(Br)ccc1Cl)c1ccccn1,11.2µM*,?,?,?,3.79µM*
